The source of these data is PubChem BioAssay (NCI).

Compounds without any hit were thinned out: in the full panel of roughly 83,000, 20% have a hit.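 For each line, cells grew in 96-well plates with the test compound present at a single concentration for 48 hours.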 Values without a mark were called inactive. The source made the active and inactive calls. The calls were made as follows: active = growth percent below 10; inactive = the rest.

Some test systems named below: NCI-H23 lung; NCI-H226 lung; NCI-H322M lung; HOP-62 NSCLC; NCI-H460 lung; HOP-92 NSCLC; NCI-H522 lung; A549/ATCC NSCLC; 786-0 renal; COLO 205 colon; DU-145 prostate; K-562 leukemia; MALME-3M melanoma; MDA-MB-231 breast; RXF 393 renal; SF-268 CNS; SF-295 CNS; SF-539 CNS; UACC-257 melanoma; M14 melanoma.
Holding throughout (assay): NCI-60 one-dose screen, 48 h (100 = growth as untreated, 0 = no growth, -100 = all killed)
Common to all, as to conditions: 10 µM unless noted

For the compound `N#CC1=C(N)Oc2c(ccc3ccccc23)C1c1ccc([N+](=O)[O-])cc1` (stereo not given), the growth in the test with NCI-H23 lung was 79.1%; with NCI-H226 lung it was 66.7%; in the test on NCI-H322M lung it was 95.2%; in the test on HOP-62 NSCLC, 73.3%; in the test with NCI-H460 lung, 69.8%; with HOP-92 NSCLC, 93.4%. Also, the growth in the test with NCI-H522 lung is 57.5%; in the test with A549/ATCC NSCLC it was 73%; in the test on 786-0 renal, 102%; in the test with COLO 205 colon, 105%; in the test on DU-145 prostate, 89.6%; with K-562 leukemia it was 21.4%. Further, the growth in the test on MALME-3M melanoma is 84.3%; with MDA-MB-231 breast it was 61.4%; with RXF 393 renal, 101%; in the test with SF-268 CNS it was 79.6%; in the test with SF-295 CNS it was 75.6%; in the test with SF-539 CNS it was 87.8%. The values for the growth with UACC-257 melanoma and in the test on M14 melanoma were 94.7% and 67.8%, respectively.

Consider `N#Cc1c(Nc2ccccc2)nn2cc(-c3nc4ccccc4s3)c(N)nc12`, for which the growth in the test with NCI-H23 lung was 60.3%; in the test with NCI-H226 lung, 65.6%; in the test on NCI-H322M lung, 86.2%; with HOP-62 NSCLC, 92.9%; with NCI-H460 lung it was 61.8%; in the test with HOP-92 NSCLC, 80.6%. Besides, the growth in the test on NCI-H522 lung was 72.8%; in the test with A549/ATCC NSCLC, 80.6%; in the test with 786-0 renal it was 76.3%; with COLO 205 colon it was 114%; in the test on DU-145 prostate it was 66%; with K-562 leukemia it was 74.8%. Moreover, the growth with MALME-3M melanoma is 40.4%; with MDA-MB-231 breast, 72.5%; with RXF 393 renal it was 87.8%; in the test with SF-268 CNS, 70%; in the test with SF-295 CNS, 99%; in the test on SF-539 CNS it was 58%. Besides, the values for the growth with UACC-257 melanoma and with M14 melanoma were 83.7% and 58.8%, respectively.

Take `C(=C\c1n(Cc2ccc3ccccc3c2)c(-c2ccccc2)c(-c2ccccc2)[n+]1Cc1ccc2ccccc2c1)/c1ccccc1`: the growth in the test on NCI-H23 lung was -80.2% (active); in the test on NCI-H226 lung, -74.9% (active); with NCI-H322M lung it was -5.86% (active); with HOP-62 NSCLC, -84.5% (active); in the test with NCI-H460 lung it was -84.1% (active); in the test on HOP-92 NSCLC, -81.8% (active). The growth is -62.3% (active) with NCI-H522 lung; -62.4% (active) in the test on A549/ATCC NSCLC; -78.2% (active) in the test with 786-0 renal; -70.5% (active) in the test on COLO 205 colon; -97% (active) with DU-145 prostate; -22.3% (active) in the test on K-562 leukemia. Besides, the growth was -86.9% (active) with MALME-3M melanoma; -95% (active) with MDA-MB-231 breast; -93.5% (active) in the test with RXF 393 renal; -68.5% (active) in the test with SF-268 CNS; -95.9% (active) in the test with SF-295 CNS; -91.9% (active) in the test with SF-539 CNS. Moreover, the growth in the test with UACC-257 melanoma is -69.2% (active); in the test on M14 melanoma, -72.2% (active).

Turning to `OC(c1ccccc1)c1ccccn1` (stereo not given), the growth is 107% in the test on NCI-H23 lung; 97.8% in the test on NCI-H226 lung; 102% in the test on NCI-H322M lung; 104% in the test on HOP-62 NSCLC; 107% in the test with NCI-H460 lung; 94.4% in the test with HOP-92 NSCLC. The growth in the test on NCI-H522 lung is 84.6%; in the test on A549/ATCC NSCLC it was 77.1%; in the test with 786-0 renal, 97.2%; with COLO 205 colon, 108%; with DU-145 prostate, 110%; in the test on K-562 leukemia it was 94.3%. Besides, the growth with MALME-3M melanoma was 113%; in the test on MDA-MB-231 breast, 105%; with RXF 393 renal it was 104%; in the test with SF-268 CNS it was 102%; in the test with SF-295 CNS it was 101%; in the test on SF-539 CNS it was 97.7%. In addition, the growth was 90.5% in the test with UACC-257 melanoma and 96.1% in the test on M14 melanoma.

Regarding `CC(C)Cc1ccc(C(C)C(=O)NCc2c[nH]c3ccc(Cl)cc23)cc1` (stereo not given), the growth in the test with NCI-H23 lung is 98%; with NCI-H226 lung it was 92.3%; in the test with NCI-H322M lung it was 99.7%; in the test on HOP-62 NSCLC, 99.7%; in the test on NCI-H460 lung, 99.7%; with HOP-92 NSCLC it was 79.8%. Besides, the growth in the test with NCI-H522 lung is 87.2%; in the test with A549/ATCC NSCLC, 89%; in the test on 786-0 renal it was 95.8%; in the test with COLO 205 colon it was 107%; in the test on DU-145 prostate it was 103%; in the test with K-562 leukemia it was 71.3%. For the same compound, the growth with MALME-3M melanoma is 98.8%; with MDA-MB-231 breast, 82.2%; with RXF 393 renal it was 87.8%; with SF-268 CNS it was 89.3%; in the test with SF-295 CNS, 88.3%; in the test on SF-539 CNS, 100%. The growth is 99.4% in the test with UACC-257 melanoma and 92.4% in the test on M14 melanoma.

In the case of `C=CCn1c(SCC(=O)Nc2ccc(C(=O)/C=C/c3cc(OC)c(OC)c(OC)c3)cc2)nnc1-c1cc(OC)c(OC)c(OC)c1`, the growth in the test with NCI-H23 lung is 55.2%; with NCI-H226 lung, 35.9%; in the test with NCI-H322M lung, 85.5%; with HOP-62 NSCLC it was 55%; in the test with NCI-H460 lung, 31.4%; with HOP-92 NSCLC, 82.2%. The growth in the test with NCI-H522 lung is 47%; in the test on A549/ATCC NSCLC, 47.2%; with 786-0 renal, 53.6%; with COLO 205 colon, 41.2%; with DU-145 prostate, 24.2%; with K-562 leukemia, 6.9% (active). Further, the growth is 92.4% with MALME-3M melanoma; 49.3% in the test with MDA-MB-231 breast; 21.4% with RXF 393 renal; 34.9% with SF-268 CNS; 60.4% with SF-295 CNS; 4.95% (active) in the test on SF-539 CNS. The growth is 64.1% with UACC-257 melanoma and 18.6% with M14 melanoma.
